{"source": "PubChem BioAssay AID2314", "about": "(National Center for Advancing Translational Sciences (NCATS), 2010)", "note": "Hit rate of the full screen: of about 300,000 compounds, about 37,000 (12%) were called active. No stated cut-off is given here; in the data, active means max response mostly above about 13% (no sharp cut-off); inactive means mostly below about 14%. Shown is part of a subset that was picked to be rich in actives."}
{"assay": "Cycloheximide Counterscreen for Small Molecule Inhibitors of Shiga Toxin; further: read at 38.3 µM for the half of the compounds with a filed dose; 0% is about no effect", "conditions": "cell reporter, cycloheximide protein synthesis inhibition counterscreen; hits give high values"}
{"smiles": "COc1ccc(N2CCN(C(=O)CN3C(=O)COc4ccccc43)CC2)cc1", "max response": "-4.68% (inactive)"}
{"smiles": "COc1ccc(OC)c(NC(=O)c2sc3nc(C)cc(C)c3c2N)c1", "max response": "1.77% (inactive)"}
{"smiles": "CCOc1ccc(/C=N/OCC(=O)NCc2cccs2)cc1", "max response": "-5.69% (inactive)"}
{"smiles": "Cc1ccc(-c2csc(NC3OC(=O)c4ccccc43)n2)cc1", "note": "(stereo not given)", "max response": "21.8% (active)"}
{"smiles": "Cc1c(Cl)cccc1NC(=O)NCCCN1CCCC1=O", "max response": "-0.801% (inactive)"}
{"smiles": "COc1ccc(C(=O)Nc2nc(-c3ccc(OC)cc3)c(-c3ccc([N+](=O)[O-])cc3)s2)cc1", "max response": "9.79% (inactive)"}
{"smiles": "COc1ccc(NC(=O)[C@H](NC(=O)[C@@H]2Cc3ccccc3CN2)c2ccccc2)cc1", "max response": "-1.13% (inactive)"}
{"smiles": "O=C(c1ccc(F)cc1)n1c(=S)nc2ccccn21", "max response": "53.4% (active)"}
{"smiles": "CSCCC(NS(=O)(=O)c1ccc2c(c1)oc(=O)n2C)C(=O)NC1CCCc2ccccc21", "note": "(stereo not given)", "max response": "7.75% (inactive)"}
{"smiles": "CN(C)c1nc(N)nc(CSc2nnnn2-c2cccc3ccccc23)n1", "max response": "-1% (inactive)"}
{"smiles": "c1ccc(Nc2nc(N3CCOCC3)c3ccccc3n2)cc1", "max response": "3.89% (inactive)"}
{"smiles": "Cc1n[nH]c(=O)n1-c1ccc(C(C)C)cc1", "max response": "4.16% (inactive)"}
{"smiles": "O=C(CNC(=O)c1ccc(Br)o1)NCC1CCCO1", "note": "(stereo not given)", "max response": "-2.05% (inactive)"}
{"smiles": "COc1cc2cc(C(=O)N/N=C/c3cccc(OC)c3OC)[nH]c2cc1OC", "max response": "0.0255% (inactive)"}
{"smiles": "O=C(Cc1cccc2ccccc12)NCCC1=CCCCC1", "max response": "-2.35% (inactive)"}
{"smiles": "COC(=O)CCNc1ccc2c(c1)OCCO2", "max response": "48.2% (active)"}
{"smiles": "CC(C)Oc1ccccc1C(=O)NC(CO)C(=O)O", "note": "(stereo not given)", "max response": "5.75% (inactive)"}
{"smiles": "O=C(Cc1nc2ccccc2[nH]c1=O)c1ccc(Cl)cc1", "max response": "49.5% (active)"}
{"smiles": "COc1ccc(NS(=O)(=O)c2cc(NC(=O)CC(=O)c3ccc([N+](=O)[O-])cc3)ccc2C)cc1", "max response": "-3.18% (inactive)"}
{"smiles": "CN(c1ccccc1)S(=O)(=O)c1ccc(NC(=O)COc2ccccc2)cc1", "max response": "-1.66% (inactive)"}
{"smiles": "COc1ccc(N2C(=O)C3C(C2=O)C(C(=O)c2ccccc2)N2CCCC32)cc1", "note": "(stereo not given)", "max response": "2.35% (inactive)"}
{"smiles": "C/C(CCC(=O)OC[C@H]1O[C@H](C#Cc2ccccc2)C=C[C@@H]1Oc1ccc(C)cc1)=N\\OC[C@@H](O)[C@H]1O[C@@H]2OC(C)(C)O[C@@H]2[C@H]1O", "max response": "1.29% (inactive)"}
{"smiles": "COc1ccc(CN(C(=O)c2cccs2)c2nccs2)cc1OC", "max response": "-2.68% (inactive)"}
{"smiles": "CCOC(=O)N1CCN(S(=O)(=O)c2ccc(Br)cc2)CC1", "max response": "-0.649% (inactive)"}
{"smiles": "COc1ccc(OCC(=O)Nc2cc(C)c(Cl)cc2OC)c([N+](=O)[O-])c1", "max response": "13.9% (active)"}
{"smiles": "COc1ccc([N+](=O)[O-])cc1-c1nc2ccccc2nc1-c1ccccc1", "max response": "-2.38% (inactive)"}
{"smiles": "Cc1nn(C)c(Cl)c1CN1CCC(Oc2ccc(C(=O)N3CCCC3)cc2)CC1", "max response": "0.779% (inactive)"}
{"smiles": "COc1ccc(CCN2C(=O)N(c3ccc(OC)cc3)C(=O)C2CC(=O)Nc2ccc(OC)cc2)cc1", "note": "(stereo not given)", "max response": "1.2% (inactive)"}
{"smiles": "COc1ccc(CN2CCCC(C(=O)c3ccc(Cl)cc3)C2)cc1Cn1cncn1", "note": "(stereo not given)", "max response": "-7% (inactive)"}
{"smiles": "COc1ccccc1N(CC(=O)Nc1ccccc1C(=O)N1CCCC1)S(C)(=O)=O", "max response": "-4.06% (inactive)"}
{"smiles": "Cc1ccc(-n2ncc(C(=O)NC3CC3)c2C2CCN(C(=O)OC(C)(C)C)CC2)c(C)c1", "max response": "5.17% (inactive)"}
{"smiles": "C/C(CC(=O)Nc1ccc(Cl)cc1)=N\\NC(=O)C(=O)NCCO", "max response": "7.42% (inactive)"}
{"smiles": "COc1ccc(C(=O)OCC(=O)Nc2cccc(C(C)=O)c2)cc1OC", "max response": "9.48% (inactive)"}
{"smiles": "COc1ccccc1CNC(=O)C1CCN(S(=O)(=O)c2ccc3c(c2)CC(C)N3C(=O)C2CC2)CC1", "note": "(stereo not given)", "max response": "1.43% (inactive)"}
{"smiles": "CC(=O)c1ccc(NC(=O)c2sc3nc4n(c(=O)c3c2C)CCCCC4)cc1", "max response": "47.8% (active)"}
{"smiles": "COC(=O)CCC(=O)N1CCCC(CO)(Cc2ccccc2)C1", "note": "(stereo not given)", "max response": "32.1% (active)"}
{"smiles": "O=C(Nc1cccnc1)c1ccc(Cl)cc1[N+](=O)[O-]", "max response": "-1.02% (inactive)"}
{"smiles": "CCOc1ccc(NC(=S)NC(=O)/C=C/c2ccc(OC)cc2)c([N+](=O)[O-])c1", "max response": "9.22% (inactive)"}
{"smiles": "O=S(=O)(NCCc1ccc(Cl)cc1)c1cccs1", "max response": "7.85% (inactive)"}
{"smiles": "CC1CCCN(C(=O)c2ccc3c(c2)C(=O)N(CCC2=CCCCC2)C3=O)C1", "note": "(stereo not given)", "max response": "2.05% (inactive)"}
{"smiles": "Cc1c(CCO)sc[n+]1CC(=O)OC12CC3CC(CC(C3)C1)C2", "max response": "-2.92% (inactive)"}
{"smiles": "Cn1nc(-c2ccccc2)c(CSc2cccc(Cl)c2)c1Cl", "max response": "-2.67% (inactive)"}
{"smiles": "Cc1ccc(Nc2c(F)c(F)c(F)c(F)c2C(=O)O)c(C)c1", "max response": "-3.03% (inactive)"}
{"smiles": "COC(=O)c1ccc(/C=N\\n2c(C)nnc2C)cc1", "max response": "-2.39% (inactive)"}
{"smiles": "Cc1ccc(S(=O)(=O)N2CCN(C(=O)COC(=O)c3c(C)noc3C)CC2)c(C)c1", "max response": "-2.98% (inactive)"}
{"smiles": "COc1cccc(C(=O)OCc2cc(=O)oc3c(C)c(C)ccc23)c1OC", "max response": "-3.37% (inactive)"}
{"smiles": "COc1ccccc1CC(=O)Nc1ccc(S(=O)(=O)N2CCCC2)cc1", "max response": "-4.23% (inactive)"}
{"smiles": "C=CCC1CCC(=O)N2CCCC12", "note": "(stereo not given)", "max response": "-5.3% (inactive)"}
{"smiles": "CCCCn1c(=O)c(CCC(=O)OCC(=O)Nc2ccc(C)c(Cl)c2)nc2ccccc21", "max response": "-1.67% (inactive)"}
{"smiles": "Cc1nn(-c2ccccc2)c2c1c(C)c(CCC(=O)NCC1CCCO1)c(=O)n2C", "note": "(stereo not given)", "max response": "-2.56% (inactive)"}
{"smiles": "Cc1cccc2sc(N(CCCN(C)C)C(=O)CCS(=O)(=O)c3ccccc3)nc12", "max response": "8.46% (inactive)"}
{"smiles": "CC(C)Cn1c(N2CCN(C(=O)/C=C/c3ccccc3)CC2)nc2ccccc21", "max response": "3.07% (inactive)"}
{"smiles": "Cc1cnc(NC(=O)CSc2nnc(C)s2)s1", "max response": "20.1% (inactive)"}
{"smiles": "Cc1ccc(N)cc1-n1c(C)ccc1C", "max response": "23.9% (active)"}
{"smiles": "COc1ccc(CN(C)C(=O)c2cc(-c3ccc(C)cc3C)nc3ccccc23)c(OC)c1OC", "max response": "9.76% (active)"}
{"smiles": "CCc1ccc(NC(=O)CS(=O)CC(=O)N2CCN(c3ccccc3F)CC2)cc1", "note": "(stereo not given)", "max response": "3.43% (inactive)"}
{"smiles": "COc1ccccc1OCC(O)CN1CCOCC1", "note": "(stereo not given)", "max response": "-1.33% (inactive)"}
{"smiles": "COc1ccc(OCc2cc(C(=O)NCC3(C)COC3)no2)c(Cl)c1", "max response": "40.1% (active)"}
{"smiles": "Fc1ccc(-c2csc(-c3ccc(C4SCCS4)cc3)n2)cc1F", "max response": "8.6% (inactive)"}
{"smiles": "O=C(Nc1ccccc1N1CCCCC1)c1cccc(F)c1", "max response": "3.77% (inactive)"}
{"smiles": "O=Cc1ccc(OCc2cn3ccccc3n2)cc1", "max response": "31.8% (active)"}
{"smiles": "COc1ccc(C(=O)CCC(=O)Nc2ccc(Cl)cc2)cc1", "max response": "0.287% (inactive)"}
{"smiles": "Cc1ccc(NC(=O)Nc2nnc(-c3ccncc3)s2)cc1", "max response": "-1.9% (inactive)"}
{"smiles": "CS(=O)(=O)N1CCN=C1SCc1ccc(F)cc1", "max response": "-2.32% (inactive)"}
{"smiles": "COc1ccccc1C1/C(=C(/O)c2ccc(C)cc2)C(=O)C(=O)N1Cc1ccco1", "note": "(stereo not given)", "max response": "3.34% (inactive)"}
{"smiles": "O=C(O)CN1CCN(C(c2ccccc2)c2ccccc2)CC1", "max response": "-0.558% (inactive)"}
{"smiles": "Nc1nnc(SCC(=O)Nc2ccc3nc(SCC(=O)Nc4ccccc4)sc3c2)s1", "max response": "33.9% (active)"}
{"smiles": "C=CCOC(=O)C1=C[C@@H](c2ccccc2)C[C@@H](OCc2ccc(CO)cc2)O1", "max response": "8.03% (inactive)"}
{"smiles": "CC(=O)c1ccc(NC(=O)c2ccc(-n3cncn3)c([N+](=O)[O-])c2)cc1", "max response": "5.03% (inactive)"}
{"smiles": "Cc1nc(C(=O)N2CCCC(C(=O)c3ccc(Cl)cc3)C2)cs1", "note": "(stereo not given)", "max response": "0.775% (inactive)"}
{"smiles": "Cc1c(OC(C)C(=O)N[C@@H](Cc2ccccc2)C(=O)O)ccc2c3c(c(=O)oc12)CCCC3", "note": "(stereo not given in full)", "max response": "-2.81% (inactive)"}
{"smiles": "O=C(O)c1ccc(N/N=C/c2ccc3ncccc3c2)cc1", "max response": "40% (active)"}
{"smiles": "O=C(CN1CCN(c2ccc(O)cc2)CC1)Nc1ccc(-c2ccccc2)cc1", "max response": "-0.918% (inactive)"}
{"smiles": "NC(=O)c1nsc(C(=O)N(CCCN2CCOCC2)C(C(=O)NC2CCCCC2)c2ccc(Cl)cc2)c1N", "note": "(stereo not given)", "max response": "0.533% (inactive)"}
{"smiles": "O=C(O)CCn1c(O)c(C=C2N=c3ccccc3=N2)sc1=S", "max response": "-1.81% (inactive)"}
{"smiles": "COc1ccc(NC(=O)c2ccccc2[N+](=O)[O-])cc1OC", "max response": "3.51% (inactive)"}
{"smiles": "O=C(Cc1ccccc1)Nc1ccc(C(=O)Nc2ccccc2C(=O)O)cc1", "max response": "-2.41% (inactive)"}
{"smiles": "O=C(N/N=C/c1ccccc1O)/C(=C/c1ccccc1)CCO", "max response": "16.6% (active)"}
{"smiles": "CNC(=O)c1cc2c(ccc3ccccc32)oc1=N", "max response": "18.4% (inactive)"}
{"smiles": "CC(C(=O)NCC1CCCCC1)N(C)Cc1cccc(Cl)c1", "note": "(stereo not given)", "max response": "-4.34% (inactive)"}
{"smiles": "CCn1cc(C(=O)N2CC(C)CC(C)C2)c(=O)c2cc(S(=O)(=O)N3CCCC3)ccc21", "note": "(stereo not given)", "max response": "-2.89% (inactive)"}
{"smiles": "CCN(CC)C(=O)CSc1ncnc2c1cnn2-c1ccccc1", "max response": "38.4% (active)"}
{"smiles": "CN(Cc1ccc(F)cc1Cl)S(=O)(=O)c1cccs1", "max response": "15.3% (inactive)"}
{"smiles": "CCOc1ccc2c(c1)C(c1ccc(C)cc1)=NNC(c1ccc(C)cc1)=N2", "max response": "54.8% (active)"}
{"smiles": "O=C(NCCN1CCOCC1)c1ccc(/C=C2\\Sc3ccccc3N(Cc3ccc(F)cc3)C2=O)cc1", "max response": "11.1% (inactive)"}
{"smiles": "COc1cc(OC)c(C(=O)OC(C)C(=O)Nc2cc(C(F)(F)F)ccc2Cl)cc1OC", "note": "(stereo not given)", "max response": "4.97% (inactive)"}
{"smiles": "COc1ccc(CCN(C(=O)COc2ccccc2)c2nc(-c3ccccc3)cs2)cc1OC", "max response": "5.03% (inactive)"}
{"smiles": "O=C(c1cccc(Br)c1)N1CCN(C2=NS(=O)(=O)c3ccccc32)CC1", "max response": "-3.24% (inactive)"}
{"smiles": "Cc1ccc(NC(=O)C(=O)NCc2ccco2)c(C)c1", "max response": "41.1% (active)"}
{"smiles": "COc1ccc(CCNS(=O)(=O)c2cn(C)nc2C)cc1", "max response": "-0.628% (inactive)"}
{"smiles": "O=C(NCc1ccc2c(c1)OCO2)c1cc(F)c(F)cc1Cl", "max response": "16.6% (inactive)"}
{"smiles": "COc1ccccc1CNS(=O)(=O)c1ccc(C)cc1", "max response": "7.14% (inactive)"}
{"smiles": "CN(CCC1CCOCC1)C(=O)CC1C(=O)NCCN1Cc1cccc(F)c1", "note": "(stereo not given)", "max response": "-2.83% (inactive)"}
{"smiles": "CC(NS(=O)(=O)c1ccc(OCC(=O)N2CCCC2)cc1)c1ccccc1", "note": "(stereo not given)", "max response": "-1.86% (inactive)"}
{"smiles": "CC(C)C(OC(=O)c1cccs1)C(=O)NC1CCCCC1", "note": "(stereo not given)", "max response": "-1.99% (inactive)"}
